LAP4 TOR yeast: modulators of LAP4-GFP expression in yeast, primary screen, S. cerevisiae, multiplex flow cytometry, MLPCN library | 3 h; median GFP as percent of DMSO wells | GFP response vs DMSO, % at 10 µM | 320,000 compounds, 0.34% hits | AID 2023, 2009;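 active = GFP response vs DMSO above a set limit, about the screen mean plus 3 SD, cut at about 150% in these data; inconclusive = under 70 cell events counted for the yeast strain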
AGP1-GFP MLPCN: modulators of AGP1-GFP expression in yeast TOR pathway, primary screen, cell-based, multiplex flow cytometry, S. cerevisiae, MLPCN library. 3 h; GFP as percent of DMSO wells. GFP response vs DMSO, % at 10 µM. 320,000 compounds, 0.02% hits. AID 2066, 2009;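 active = GFP response relative to DMSO above a set limit, near screen average plus 3 SD, cut at about 150% in these data; inconclusive = fewer than 70 cells counted for the yeast strain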;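 note: median GFP channel fluorescence of the gated AGP1 strain per well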
MEP2-GFP yeast: modulators of MEP2-GFP levels in yeast, primary screen, S. cerevisiae, multiplex flow cytometry, MLPCN library | 330,000 compounds, 0.51% hits | S. cerevisiae MEP2-GFP strain, 3 h; 100% = DMSO control level | GFP response vs DMSO, % at 10 µM;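 active = GFP response versus DMSO above a set limit, roughly screen mean plus 3 SD, cut at about 180% in these data; inconclusive = fewer than 70 cells counted for a yeast strain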;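 note: median GFP fluorescence of the barcode-gated MEP2-GFP cells per well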
RPL19A TOR yeast: RPL19A-GFP expression modulators in yeast, primary screen, cell-based, S. cerevisiae, multiplex flow cytometry, MLPCN | S. cerevisiae RPL19A-GFP strain, 3 h; active compounds read low | percent response vs DMSO, % at 10 µM | 330,000 compounds, 0.3% hits | AID 2025, 2009;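 active = percent response vs DMSO below 50%; inconclusive = fewer than 70 events counted for the yeast strain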;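 note: median channel GFP fluorescence of the barcoded RPL19A-GFP strain; ratio of sample median GFP to plate DMSO average so 100% = DMSO; lower means less RPL19A-GFP as with rapamycin TOR inhibition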
CIT2 TOR yeast: modulators of CIT2-GFP expression in yeast, primary screen, S. cerevisiae, GFP fusion, multiplex flow cytometry, MLPCN library | GFP response vs DMSO, % at 10 µM | 320,000 compounds, 0.065% hits | AID 2029, 2009 | S. cerevisiae CIT2-GFP strain, 3 h; 100 means same as DMSO wells;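 active = GFP response relative to DMSO above a set limit, near the screen mean plus 3 SD, cut at about 150% in these data; inconclusive = Fewer than 70 cells measured for a yeast strain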;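 note: ratio of well median GFP fluorescence to mean of DMSO wells on the plate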
Numbers without * were called inactive; ? = inconclusive; . = no result shown; [ ] = dose if it differs, or a comment. Shown are actives, neighbours in structure and some others; about 0.93% of the full set was active somewhere.

SMILES	LAP4 TOR yeast	AGP1-GFP MLPCN	MEP2-GFP yeast	RPL19A TOR yeast	CIT2 TOR yeast
COc1ccccc1OCC(=O)Nc1nonc1NC(=O)COc1ccccc1OC	92	97	96	101	96
O=C(NC(=S)NC1CCS(=O)(=O)C1)c1ccccc1Br (configuration not stated)	103	99	100	98	106
CCOC(=O)CNC(=O)c1cn(CC(C)C)c(=O)c2cc(OC)c(OC)cc12	76	?	248*[may fluoresce violet]	41*[may fluoresce violet]	?
Cc1c(/C=N/Nc2ccc(C(=O)O)cc2)c2ccccc2n1C	159*	88	104	96	82
Cc1ccc(S(=O)(=O)N2CCCC(C(=O)NCC3CCCO3)C2)cc1 (configuration not stated)	91	15	274*[may fluoresce violet]	62	?
COc1ccccc1C(CNC(=O)c1cc(S(=O)(=O)N2CCOCC2)ccc1C)N1CCCC1 (configuration not stated)	97	102	101	101	98
CCN(CC)C(=O)c1ccc2c3c(cccc13)C(=O)N(CCc1ccc(OC)c(OC)c1)C2=O	119	98	177*	104	103
COc1cccc(Oc2ncnc(N)c2[N+](=O)[O-])c1	63	24	525*[may fluoresce violet]	80	?
N#C/C(=C\c1c(N2CCN(c3ccccc3)CC2)nc2ccccn2c1=O)C(N)=O	99	74	260*	41*	88
c1ccc(N2CCN(Cc3ccnc4ccccc34)CC2)cc1	98	.	100	102	108
Nc1ccc(O)c2c1C(=O)c1ccccc1C2=O	146	92	147	97	110
Cc1ccc(S(=O)(=O)N2CCC(=O)N(CCOCc3ccc(F)cc3)CC2)cc1	119	75	88	91	68
COc1ccc(/C(C)=N/NC(=O)c2nc(C)cc(C)n2)cc1	95	.	670*[may fluoresce violet]	40*[may fluoresce violet]	?
CC(=O)O[C@H]1C(=O)[C@@]2(C)[C@H]([C@H](OC(=O)c3ccccc3)[C@]3(O)C[C@H](OC(=O)[C@H](O)[C@@H](NC(=O)c4ccccc4)c4ccccc4)C(C)=C1C3(C)C)[C@]1(OC(C)=O)CO[C@@H]1C[C@@H]2O	114	90	93	98	87
CCOc1ccc(NC(=O)CCC(=O)NNC(=O)COc2ccc(C)cc2)cc1	102	107	101	99	107
CC[n+]1ccc(/C=C/c2c[nH]c3ccccc23)cc1	103	102	116	106	114
CCN(C(=O)c1cc2c(=O)n3cccc(C)c3nc2s1)C1CCCCC1	76	?	190*[may fluoresce violet]	54	?
CCOC(=O)CCCC(=O)N1CCOCCOCCOCC1	98	94	95	95	96
Cc1ccc(CNc2nc(N)c([N+](=O)[O-])c(Nc3ccc(F)cc3)n2)cc1	100	102	103	102	111
COc1ccc2oc(C(=O)OCC(=O)N(C)C3CCCCC3)c(C)c2c1	110	101	102	95	91
CSc1nn2c(C(F)(F)F)cc(C(F)(F)F)nc2c1C(=O)O	111	113	103	100	102
COc1ccc(N(CC(=O)NCc2ccc(F)cc2)C(=O)CCC(=O)Nc2ccccn2)cc1	90	89	92	94	94
CN(C)C(=O)CN1CCN(Cc2cn(C)nc2-c2ccc3c(c2)OCCO3)CC1	104	93	96	93	101
O=C(Nc1ccnn1C1CCN(C(=O)CCc2ccc(F)cc2)CC1)C1CCOC1 (configuration not stated)	114	100	99	98	95
O=C(OCc1cc(Cl)ccc1OC(F)F)c1ccc([N+](=O)[O-])o1	157*	85	93	97	76
COCCOC(=O)c1c(NC(=O)CN2CCc3ccccc32)sc(C(N)=O)c1C	101	100	105	101	101
Cc1ccc(N/C=C/C(=O)c2ccco2)c(O)c1	104	23	307*[may fluoresce violet]	55	?
